Laboratory results as given in PubChem BioAssay (EPA / NIEHS).
Inconclusive results are not listed. More than one record can exist for a structure, and the calls need not agree. Calls of active or inactive are those of the source. Rule for the calls: active = hit-call score of the fitted dose curve at least 0.9, where 1 is the maximum; inconclusive = response in the unintended direction; inactive = score below 0.9.

Test: Tanguay_ZF_120hpf_PE_legacy: (Legacy) Oregon State University Tanguay Lab 120 Hour Post-fertilization zebrafish Assay for Pericardial Edema (AID 2283640);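 for AC50: potency for increased incidence of pericardial edema versus DMSO baseline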
Experimental: Tanguay_ZF_120hpf_legacy is a whole embryo, multiplexed endpoint assay using zebrafish larvae exposed for 120 hours post fertilization on a 96-well plate.Tanguay_ZF_120hpf_PE_legacy is one of one assay component(s) measured or calculated from the Tanguay_ZF_120hpf_legacy assay. It is designed to make measurements of zebrafish development as detected with brightfield microscopy of developing zebrafish embryos.Data from the assay component Tanguay_ZF_120hpf_PE_legacy was analyzed into 1 assay endpoints. This assay endpoint, Tanguay_ZF_120hpf_PE_legacy, was analyzed in the positive analysis fitting direction relative to DMSO as the negative control and baseline of activity. Using a type of morphology reporter, gain-of-signal activity can be used to understand changes in developmentals as they relate to the whole embryo. To generalize the intended target to other relatable targets, this assay endpoint is annotated to the zebrafish development intended target family, where the subfamily is embryonic morphogenesis.
Zebrafish husbandry: Tropical 5D wild-type adult zebrafish were housed in at an approximate density of 1000 per 100 gallon tank at the Sinnhuber Aquatic Research Laboratory, Oregon State University, Corvallis, OR. Each tank was kept at standard laboratory conditions of 28C on a 14-h light/10-h dark photoperiod in fish water consisting of reverse osmosis water supplemented with a commercially available salt (Instant Ocean). Spawning funnels were placed into the tanks the night prior, and embryos were collected and staged. […] Ten microliters of each row of dilution plate 2 was added to 2 exposure plates. The final DMSO concentration used was 0.64% (vol/vol). Thirty-two embryos were also exposed to 5uM trimethyltin chloride (positive control). Plates were sealed to prevent evaporation and foil covered to reduce light exposure and kept in a 28C incubator. Embryos were statically exposed until 120 hpf. At 24 hpf, embryos were assessed for photomotor response using a custom photomotor response analysis tool (PRAT) and for developmental toxicity endpoints (MO24: mortality at 24 hpf, DP: developmental progression, SM: spontaneous movement, and NC: notochord distortion). At 120 hpf, locomotor activity was measured using Viewpoint Zebralab and assessed for 18 endpoints. Zebrafish acquisition and analysis program (ZAAP), a custom program designed to inventory, acquire, and manage zebrafish data, was used to collect developmental endpoints as either present or absent (i.e., binary responses were recorded). If mortality occurred for an embryo (at either 24 or 120 hpf), the non-mortality endpoints were not measured.

Q: For `C=CCC1=C(C)[C@@H](OC(=O)[C@@H]2[C@@H](C=C(C)C)C2(C)C)CC1=O`, which outcome is on record?
A: inactive

Q: With `CCCCNC(=O)n1c(NC(=O)OC)nc2ccccc21` as the compound, how does the outcome read?
A: inactive

Q: With `CO/C=C(/C(=O)OC)c1ccccc1Oc1cc(Oc2ccccc2C#N)ncn1` as the compound, how does the AC50 read?
A: 5.47 µM (active)

Q: What about the outcome of the same compound?
A: inactive

Q: For `COC(=O)C=C(C)OP(=O)(OC)OC`, which outcome is on record?
A: inactive

Q: Which outcome does the source give for `N#Cc1nn(-c2c(Cl)cc(C(F)(F)F)cc2Cl)c(N)c1S(=O)C(F)(F)F` (stereo not given) here?
A: inactive

Q: Which outcome does the source give for `CCNc1nc(Cl)nc(NCC)n1` here?
A: inactive

Q: Which AC50 does the source give for `Cc1c(F)c(F)c(COC(=O)C2C(/C=C(\Cl)C(F)(F)F)C2(C)C)c(F)c1F` (stereo not given) here?
A: 5.03 µM (active)

Q: Which outcome does the source give for `CON(C)C(=O)Nc1ccc(Cl)c(Cl)c1` here?
A: inactive

Q: Which outcome does the source give for `CC(C)(C)c1ccc(CSc2cnn(C(C)(C)C)c(=O)c2Cl)cc1` here?
A: inactive

Q: With `COc1nc(NC(C)C)nc(NC(C)C)n1` as the compound, how does the outcome read?
A: inactive

Q: With `CC1=C(C(=O)Nc2ccccc2)SCCO1` as the compound, how does the outcome read?
A: inactive

Q: For `O=C(O)COc1nc(Cl)c(Cl)cc1Cl`, which outcome is on record?
A: inactive

Q: For `C=CC1(C)OC(=O)N(c2cc(Cl)cc(Cl)c2)C1=O` (stereo not given), which outcome is on record?
A: inactive

Q: With `CCCCNC(=O)OCC#CI` as the compound, how does the outcome read?
A: inactive

Q: Which outcome does the source give for `CN(C)C(=S)SSC(=S)N(C)C` here?
A: inactive

Q: With `N#Cc1cc(Br)c(O)c(Br)c1` as the compound, how does the outcome read?
A: inactive

Q: For `Cc1cc(Cl)ccc1OCC(=O)O`, which outcome is on record?
A: inactive

Q: With `OC(c1ccc(Cl)cc1)(c1cncnc1)c1ccccc1Cl` (stereo not given) as the compound, how does the outcome read?
A: inactive

Q: Which outcome does the source give for `COP(N)(=O)SC` (stereo not given) here?
A: inactive

Q: With `CC(C)C1(C)N=C(c2nc3ccccc3cc2C(=O)O)NC1=O` (stereo not given) as the compound, how does the outcome read?
A: inactive

Q: For `COC(=O)c1ccccc1C(=O)OC`, which outcome is on record?
A: inactive

Q: For `CC(Oc1ccc(Cl)cc1Cl)C(=O)O` (stereo not given), which outcome is on record?
A: inactive

Q: For `Fc1ccc(Oc2ccnc3cc(Cl)cc(Cl)c23)cc1`, which outcome is on record?
A: inactive

Q: With `CCCN(CCC)c1c([N+](=O)[O-])cc(S(N)(=O)=O)cc1[N+](=O)[O-]` as the compound, how does the outcome read?
A: inactive

Q: With `Oc1ccccc1-c1ccccc1` as the compound, how does the outcome read?
A: inactive

Q: Which outcome does the source give for `COC(=O)C(C)Oc1ccc(Oc2ccc(Cl)cc2Cl)cc1` (stereo not given) here?
A: inactive

Q: With `C=CCC1=C(C)C(OC(=O)C2C(C=C(C)C)C2(C)C)CC1=O` (stereo not given) as the compound, how does the outcome read?
A: inactive

Q: For `CNC(=O)ON=CC(C)(C)SC`, which AC50 is on record?
A: 2.81 µM (active)

Q: Which outcome does the source give for `COC(=O)N(OC)c1ccccc1COc1ccn(-c2ccc(Cl)cc2)n1` here?
A: inactive

Q: With `Cc1ccc(-c2c(Cl)nc(C#N)n2S(=O)(=O)N(C)C)cc1` as the compound, how does the outcome read?
A: inactive

Q: Which outcome does the source give for `C#CCOS(=O)OC1CCCCC1Oc1ccc(C(C)(C)C)cc1` (stereo not given) here?
A: inactive

Q: With `COc1cnc(OC)n2nc(NS(=O)(=O)c3c(OCC(F)F)cccc3C(F)(F)F)nc12` as the compound, how does the outcome read?
A: inactive

Q: Which outcome does the source give for `N#CC(CCc1ccc(Cl)cc1)(Cn1cncn1)c1ccccc1` (stereo not given) here?
A: inactive

Q: With `CCc1nn(C)c(C(=O)NCc2ccc(C(C)(C)C)cc2)c1Cl` as the compound, how does the AC50 read?
A: 5.67 µM (active)

Q: For `CCNc1nc(Cl)nc(NC(C)C)n1`, which outcome is on record?
A: inactive

Q: For `O=C(Nc1ccccc1)Nc1ccnc(Cl)c1`, which AC50 is on record?
A: 50.5 µM (active)

Q: For `CCON=C(CC)C1=C(O)CC(c2c(C)cc(C)cc2C)CC1=O` (stereo not given), which outcome is on record?
A: inactive

Q: Which AC50 does the source give for `CCOC(=O)CC(SP(=S)(OC)OC)C(=O)OCC` (stereo not given) here?
A: 37 µM (active)

Q: With `CCCCOC(=O)c1ccccc1C(=O)OCCCC` as the compound, how does the outcome read?
A: inactive
